Data from PubChem BioAssay AID1159580 (chemical genetic matrix, 2015).
Values joined by “and” are separate entries in the source; they are usually repeats but may differ in a detail not shown here. Equal entries are not always repeated. Out of some 5,500 compounds screened, about 2,000 (36%) were called active. Inconclusive results (about 18%) are left out. Some of the results follow. Unmarked numbers belong to inactive results. Cut-off read from the data, not from the text of the source: active = normalized growth mostly below about 0.91 (no sharp cut-off); inconclusive = no clear call, values can overlap the other calls; inactive = mostly above about 0.92.

Assay: chemical genetic growth profiling, strain panel (AID 1159580);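 note: tested at 20 µM; growth read once vehicle control cultures reached saturation at 30 °C; 1 = growth at the plate median or of vehicle wells; lower values mean less growth of the strain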
Settings: S. cerevisiae deletion strains, growth OD

With `Oc1cc2c(cc1O)C1c3ccc(O)c(O)c3OCC1(O)C2` (centres undefined) the normalized growth (locus YAL021C, strain ccr4, stronger effect = lower value) was 1, the normalized growth (locus YAL030W, strain snc1, stronger effect = lower value) was 1.01 and the normalized growth (locus YBL061C, strain skt5, stronger effect = lower value) was 0.993. For the same compound, the normalized growth (locus YBR009C, strain hhf1, stronger effect = lower value) was 1, the normalized growth (locus YBR021W, strain FUR4, stronger effect = lower value) was 1.01 and the normalized growth (locus YBR023C, strain chs3, stronger effect = lower value) was 0.995. For the same compound, the normalized growth (locus YBR171W, strain sec66, stronger effect = lower value) was 1.01, the normalized growth (locus YBR229C, strain ROT2, stronger effect = lower value) was 1 and the normalized growth (locus YBR231C, strain swc5, stronger effect = lower value) was 0.956. The normalized growth (locus YBR279W, strain paf1, stronger effect = lower value) was 0.984, the normalized growth (locus YCL011C, strain gbp2, stronger effect = lower value) was 1.01 and the normalized growth (locus YCL016C, strain dcc1, stronger effect = lower value) was 1. The normalized growth (locus YCL029C, strain bik1, stronger effect = lower value) was 0.997, the normalized growth (locus YCL069W, strain vba3, stronger effect = lower value) was 1.02 and the normalized growth (locus YCR088W, strain abp1, stronger effect = lower value) was 1.02. It also gave a normalized growth (locus YDL005C, strain med2, stronger effect = lower value) of 1, a normalized growth (locus YDL035C, strain GPR1, stronger effect = lower value) of 0.973 and a normalized growth (locus YDL040C, strain nat1, stronger effect = lower value) of 1.04. For the same compound, the normalized growth (locus YDL074C, strain BRE1, stronger effect = lower value) was 0.852, the normalized growth (locus YDL101C, strain DUN1, stronger effect = lower value) was 0.908 and the normalized growth (locus YDL134C, strain PPH21, stronger effect = lower value) was 0.832 (active). For the same compound, the normalized growth (locus YDL185W, strain tfp1, stronger effect = lower value) was 0.961, the normalized growth (locus YDL192W, strain arf1, stronger effect = lower value) was 0.997 and the normalized growth (locus YDR001C, strain nth1, stronger effect = lower value) was 1.02. For the same compound, the normalized growth (locus YDR069C, strain doa4, stronger effect = lower value) was 0.936, the normalized growth (locus YDR101C, strain arx1, stronger effect = lower value) was 1.07 and the normalized growth (locus YDR137W, strain rgp1, stronger effect = lower value) was 1.05. For the same compound, the normalized growth (locus YDR159W, strain sac3, stronger effect = lower value) was 1.03, the normalized growth (locus YDR162C, strain NBP2, stronger effect = lower value) was 0.821 (active) and the normalized growth (locus YDR195W, strain ref2) was 1.02. It also gave a normalized growth (locus YDR297W, strain sur2, stronger effect = lower value) of 1.01, a normalized growth (locus YDR318W, strain mcm21, stronger effect = lower value) of 0.99 and a normalized growth (locus YDR334W, strain swr1, stronger effect = lower value) of 0.991. It also gave a normalized growth (locus YDR335W, strain msn5, stronger effect = lower value) of 0.996, a normalized growth (locus YDR388W, stronger effect = lower value) of 0.998 and a normalized growth (locus YDR392W, strain spt3, stronger effect = lower value) of 0.991. The normalized growth (locus YDR502C, strain sam2, stronger effect = lower value) was 1.01, the normalized growth (locus YEL003W, strain gim4, stronger effect = lower value) was 1.01 and the normalized growth (locus YEL037C, strain rad23, stronger effect = lower value) was 1.02. The normalized growth (locus YEL061C, strain CIN8 (second series), stronger effect = lower value) was 1.02, the normalized growth (locus YEL061C, strain CIN8, stronger effect = lower value) was 0.964 and the normalized growth (locus YER015W, strain faa2, stronger effect = lower value) was 0.983. For the same compound, the normalized growth (locus YER016W, strain bim1, stronger effect = lower value) was 1.02, the normalized growth (locus YER110C, stronger effect = lower value) was 0.999 and the normalized growth (locus YER111C, strain swi4, stronger effect = lower value) was 0.961. The normalized growth (locus YER155C, strain BEM2 (second series), stronger effect = lower value) was 1.02, the normalized growth (locus YER155C, strain BEM2, stronger effect = lower value) was 1.02 and the normalized growth (locus YER167W, strain BCK2, stronger effect = lower value) was 1.04. For the same compound, the normalized growth (locus YFR010W, strain ubp6, stronger effect = lower value) was 0.983, the normalized growth (locus YGL078C, strain dbp3, stronger effect = lower value) was 0.972 and the normalized growth (locus YGL086W, strain mad1, stronger effect = lower value) was 0.966. It also gave a normalized growth (locus YGL173C, strain kem1, stronger effect = lower value) of 0.985, a normalized growth (locus YGL227W, strain vid30, stronger effect = lower value) of 1.01 and a normalized growth (locus YGL240W, strain doc1, stronger effect = lower value) of 1.04. It also gave a normalized growth (locus YGL248W, strain PDE1, stronger effect = lower value) of 0.893, a normalized growth (locus YGL253W, strain hxk2, stronger effect = lower value) of 1.01 and a normalized growth (locus YGR078C, strain PAC10, stronger effect = lower value) of 0.916. The normalized growth (locus YGR135W, strain pre9, stronger effect = lower value) was 0.946, the normalized growth (locus YGR252W, strain gcn5, stronger effect = lower value) was 0.992 and the normalized growth (locus YHR013C, strain ard1, stronger effect = lower value) was 0.987. For the same compound, the normalized growth (locus YHR027C, strain rpn1, stronger effect = lower value) was 0.98, the normalized growth (locus YHR030C, strain SLT2, stronger effect = lower value) was 1 and the normalized growth (locus YHR079C, strain IRE1 (second series), stronger effect = lower value) was 1.01. The normalized growth (locus YHR079C, strain IRE1, stronger effect = lower value) was 1.01, the normalized growth (locus YHR094C, strain hxt1, stronger effect = lower value) was 1.01 and the normalized growth (locus YHR129C, strain ARP1, stronger effect = lower value) was 0.912 (active). For the same compound, the normalized growth (locus YHR142W, strain chs7, stronger effect = lower value) was 0.99, the normalized growth (locus YHR200W, strain rpn10, stronger effect = lower value) was 0.976 and the normalized growth (locus YIL066C, strain RNR3, stronger effect = lower value) was 0.939. The normalized growth (locus YIL073C, strain SPO22, stronger effect = lower value) was 0.683, the normalized growth (locus YIL125W, strain kgd1, stronger effect = lower value) was 1 and the normalized growth (locus YIR030C, strain dcg1, stronger effect = lower value) was 1.01. The normalized growth (locus YJL092W, strain hpr5, stronger effect = lower value) was 1.02, the normalized growth (locus YJL095W, strain BCK1 (second series), stronger effect = lower value) was 1.01 and the normalized growth (locus YJL095W, strain BCK1, stronger effect = lower value) was 0.811 and 0.994. It also gave a normalized growth (locus YJL115W, strain asf1, stronger effect = lower value) of 1, a normalized growth (locus YJL129C, strain trk1, stronger effect = lower value) of 1.07 and a normalized growth (locus YJL134W, strain LCB3, stronger effect = lower value) of 0.992. It also gave a normalized growth (locus YJL154C, strain vps35, stronger effect = lower value) of 1.02, a normalized growth (locus YJL164C, strain tpk1, stronger effect = lower value) of 0.991 and a normalized growth (locus YJL166W, strain qcr8, stronger effect = lower value) of 0.991. The normalized growth (locus YJL168C, strain set2, stronger effect = lower value) was 0.984, the normalized growth (locus YJL187C, strain SWE1 (second series), stronger effect = lower value) was 0.856 (active) and the normalized growth (locus YJR043C, strain POL32, stronger effect = lower value) was 0.95. The normalized growth (locus YJR066W, strain TOR1, stronger effect = lower value) was 0.913, the normalized growth (locus YKL009W, strain mrt4, stronger effect = lower value) was 1.06 and the normalized growth (locus YKL068W, stronger effect = lower value) was 0.983. It also gave a normalized growth (locus YKL085W, strain MDH1 (second series), stronger effect = lower value) of 0.977, a normalized growth (locus YKL085W, strain MDH1, stronger effect = lower value) of 0.977 and a normalized growth (locus YKL160W, strain elf1, stronger effect = lower value) of 0.983. It also gave a normalized growth (locus YKR001C, strain vps1, stronger effect = lower value) of 1.03, a normalized growth (locus YKR026C, strain gcn3, stronger effect = lower value) of 1.01 and a normalized growth (locus YKR091W, strain srl3, stronger effect = lower value) of 1.02. For the same compound, the normalized growth (locus YLL001W, strain dnm1, stronger effect = lower value) was 1.01, the normalized growth (locus YLL026W, stronger effect = lower value) was 1.01 and the normalized growth (locus YLL041C, strain sdh2, stronger effect = lower value) was 1.03. It also gave a normalized growth (locus YLR027C, strain aat2, stronger effect = lower value) of 0.984, a normalized growth (locus YLR039C, strain RIC1, stronger effect = lower value) of 0.916 and a normalized growth (locus YLR058C, strain SHM2, stronger effect = lower value) of 0.916. The normalized growth (locus YLR102C, strain apc9, stronger effect = lower value) was 0.998, the normalized growth (locus YLR113W, strain HOG1, stronger effect = lower value) was 1.07 and the normalized growth (locus YLR221C, strain rsa3, stronger effect = lower value) was 0.986. The normalized growth (locus YLR258W, strain gsy2, stronger effect = lower value) was 1.02, the normalized growth (locus YLR262C, strain YPT6 (second series), stronger effect = lower value) was 0.979 and the normalized growth (locus YLR268W, strain sec22, stronger effect = lower value) was 1.04. The normalized growth (locus YLR320W, strain mms22, stronger effect = lower value) was 0.999, the normalized growth (locus YLR330W, strain CHS5, stronger effect = lower value) was 0.974 and the normalized growth (locus YLR342W, strain FKS1 (second series), stronger effect = lower value) was 0.696 (active). For the same compound, the normalized growth (locus YLR342W, strain FKS1, stronger effect = lower value) was 0.979, the normalized growth (locus YLR357W, strain rsc2, stronger effect = lower value) was 0.907 and the normalized growth (locus YLR370C, strain arc18, stronger effect = lower value) was 0.987. For the same compound, the normalized growth (locus YLR371W, strain rom2, stronger effect = lower value) was 0.932, the normalized growth (locus YLR384C, strain iki3, stronger effect = lower value) was 1 and the normalized growth (locus YLR418C, strain cdc73, stronger effect = lower value) was 0.963. For the same compound, the normalized growth (locus YML016C, strain PPZ1, stronger effect = lower value) was 0.86 (active), the normalized growth (locus YML032C, strain rad52, stronger effect = lower value) was 1.07 and the normalized growth (locus YML120C, strain ndi1, stronger effect = lower value) was 1.04. The normalized growth (locus YML124C, strain tub3, stronger effect = lower value) was 1.02, the normalized growth (locus YMR058W, strain fet3, stronger effect = lower value) was 0.784 (active) and the normalized growth (locus YMR078C, strain ctf18, stronger effect = lower value) was 1.01. It also gave a normalized growth (locus YMR125W, strain sto1, stronger effect = lower value) of 1.05, a normalized growth (locus YMR129W, stronger effect = lower value) of 1.03 and a normalized growth (locus YMR205C, strain PFK2, stronger effect = lower value) of 1.02. For the same compound, the normalized growth (locus YMR223W, strain ubp8, stronger effect = lower value) was 0.977, the normalized growth (locus YMR231W, strain pep5, stronger effect = lower value) was 0.995 and the normalized growth (locus YMR307W, strain GAS1, stronger effect = lower value) was 0.784. It also gave a normalized growth (locus YNL067W, strain RPL9B, stronger effect = lower value) of 0.931, a normalized growth (locus YNL071W, strain lat1, stronger effect = lower value) of 1.01 and a normalized growth (locus YNL153C, strain GIM3, stronger effect = lower value) of 0.908. It also gave a normalized growth (locus YNL183C, strain NPR1, stronger effect = lower value) of 0.907, a normalized growth (locus YNL209W, strain ssb2, stronger effect = lower value) of 0.958 and a normalized growth (locus YNL233W, strain BNI4, stronger effect = lower value) of 0.911. For the same compound, the normalized growth (locus YNL248C, strain rpa49, stronger effect = lower value) was 0.995, the normalized growth (locus YNL250W, strain rad50, stronger effect = lower value) was 0.952 and the normalized growth (locus YNL271C, strain bni1, stronger effect = lower value) was 0.988. For the same compound, the normalized growth (locus YNL298W, strain CLA4, stronger effect = lower value) was 0.991, the normalized growth (locus YNL307C, strain MCK1, stronger effect = lower value) was 0.996 and the normalized growth (locus YNL322C, strain KRE1 (second series), stronger effect = lower value) was 1.01. The normalized growth (locus YNL322C, strain KRE1, stronger effect = lower value) was 0.902 (active), the normalized growth (locus YNR049C, strain mso1, stronger effect = lower value) was 1.02 and the normalized growth (locus YNR052C, strain pop2, stronger effect = lower value) was 0.954. It also gave a normalized growth (locus YOL006C, strain TOP1, stronger effect = lower value) of 0.585, a normalized growth (locus YOL012C, strain htz1) of 0.422 and a normalized growth (locus YOL147C, strain pex11, stronger effect = lower value) of 1.01. The normalized growth (locus YOR001W, strain rrp6, stronger effect = lower value) was 0.991, the normalized growth (locus YOR061W, strain CKA2, stronger effect = lower value) was 0.945 and the normalized growth (locus YOR069W, strain VPS5, stronger effect = lower value) was 0.953. It also gave a normalized growth (locus YOR070C, strain gyp1, stronger effect = lower value) of 0.965, a normalized growth (locus YOR080W, strain dia2, stronger effect = lower value) of 1.01 and a normalized growth (locus YOR083W, strain WHI5, stronger effect = lower value) of 0.971. It also gave a normalized growth (locus YOR106W, strain vam3, stronger effect = lower value) of 0.985, a normalized growth (locus YOR136W, strain idh2, stronger effect = lower value) of 1.02 and a normalized growth (locus YOR144C, strain elg1, stronger effect = lower value) of 1.01. The normalized growth (locus YOR184W, strain ser1, stronger effect = lower value) was 1.09, the normalized growth (locus YOR231W, strain MKK1, stronger effect = lower value) was 1.01 and the normalized growth (locus YOR265W, strain rbl2, stronger effect = lower value) was 1. It also gave a normalized growth (locus YOR270C, strain vph1, stronger effect = lower value) of 1.05, a normalized growth (locus YOR290C, strain snf2, stronger effect = lower value) of 0.997 and a normalized growth (locus YOR316C, strain cot1, stronger effect = lower value) of 0.996. It also gave a normalized growth (locus YPL051W, strain arl3, stronger effect = lower value) of 0.929, a normalized growth (locus YPL078C, strain atp4, stronger effect = lower value) of 1.02 and a normalized growth (locus YPL106C, strain sse1, stronger effect = lower value) of 0.957. For the same compound, the normalized growth (locus YPL240C, strain hsp82, stronger effect = lower value) was 1.02, the normalized growth (locus YPL256C, strain CLN2, stronger effect = lower value) was 1.02 and the normalized growth (locus YPR119W, strain clb2, stronger effect = lower value) was 1.01. For the same compound, the normalized growth (locus YPR141C, strain kar3, stronger effect = lower value) was 0.982, the normalized growth (locus YPR163C, strain tif3, stronger effect = lower value) was 1.01 and the normalized growth (locus YPR167C, strain met16, stronger effect = lower value) was 1.01. It also gave a normalized growth (strain wtn01, stronger effect = lower value) of 1.02.
